Hits are enriched below; roughly 11% of the tested compounds scored in any of these assays.
NS1 function inh: qHTS Assay for Inhibitors of Influenza NS1 Protein Function; 270,000 compounds, 0.4% hits; AID 2326, 2010; Potency, µM (titrated, usually from 46.1 µM); calls by dose curve; note: actives are rising curves; nearly all actives have a fitted effect of over 50% in size
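A cell-based growth assay was used: compounds that relieve NS1-induced slow growth of budding yeast raise OD600. Assay medium was yeast nitrogen base with ammonium sulphate and -URA supplement, pH 6.0, with 2% galactose.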
Sm TGR block: qHTS Assay for the Inhibitors of Schistosoma Mansoni Peroxiredoxins; Schistosoma mansoni thioredoxin glutathione reductase (TGR), Q962Y6; purified TGR, DTNB reduction, TNB absorbance 405 nm; Potency, µM (top dose mostly 114 µM), hits mostly inhibitors; 360,000 compounds, 3% hits; AID 485364, 2010; note: nearly all actives have a fitted effect of over 60% in size
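TGR 20 nM + NADPH 100 uM (dispensed conc.), cpd preinc 15 min RT; start with NADPH (500 uM addition) then DTNB (15 mM addition). Kinetic TNB absorbance, 405 nm filter. Four-parameter Hill fit across titration.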
Pf growth 48h: Primary qHTS for delayed death inhibitors of the malarial parasite plastid, 48 hour incubation. 310,000 compounds, 5.9% hits. P. falciparum luciferase growth in erythrocytes, 48 h. AID 504832, 2011. Potency, µM (doses to about 28.7 µM), actives largely listed as inhibitors
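Luminescence readout; reporter = integrated firefly luciferase in P. falciparum. RBC culture at 2% hematocrit, 0.1% parasitemia final, 37 C/5% CO2; decreased signal taken as growth inhibition.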
Pf growth 96h: Primary qHTS for delayed death inhibitors of the malarial parasite plastid, 96 hour incubation; Potency, µM (series often up to 28.7 µM), actives largely listed as inhibitors; P. falciparum luciferase reporter growth, 96 h; 320,000 compounds, 6.9% hits
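Readout is luminescence from an integrated firefly luciferase in P. falciparum. Red cells, 2% hematocrit and 0.05% parasitemia final, were cultured with compound through two parasite generations (96 hours) at 37 C, 5% CO2.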
AMA1 RON2 block: qHTS for Inhibitors of AMA1-RON; Towards Development of Antimalarial Drug Lead: Primary Screen; Plasmodium falciparum AMA1 (3D7) - RON2 peptide interaction; AlphaScreen AMA1-biotinylated RON2 peptide binding; Potency, µM (top dose mostly 58.2 µM), most hits filed as inhibitors; 360,000 compounds, 0.2% hits; note: nearly all actives have a fitted effect of over 45% in size
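AMA1 (3D7) with his tag at 25 nM final met compounds first, then biotinylated RON2 peptide at 25 nM; detection used donor plus acceptor beads, 10 µg/mL apiece, read by AlphaScreen after 30 min at room temperature.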
Each line names hits and unclear results; the compound was inactive in the other large screens. Unless noted, calls come from the whole dose curve; as a rule, active = well fitted curve in the direction sought with a large enough effect; inconclusive = small, poorly fitted or top-dose-only effect, or another doubt; inactive = no such curve, though single readings can be large; an effect the other way counts as inactive or inconclusive.

c1ccc(CCNc2c3c(nc4ncnn24)CCC3)cc1	Pf growth 48h 1.5µM
CCOc1ccc(CCNC(=O)c2nn(C)c3c2CSc2ccc(C)cc2-3)cc1OCC	none (no result: NS1 function inh, Pf growth 48h, Pf growth 96h, AMA1 RON2 block)
COc1cccc(-c2cc(C(=O)N3CCOCC3)no2)c1	Pf growth 96h inconclusive
NC(=O)CSC1=N/C(=C\c2ccco2)C(=O)N1c1ccc(OC(F)F)cc1	Sm TGR block 45µM, Pf growth 48h inconclusive (no result: NS1 function inh)
COc1cc2c(cc1OC)C1O[C@](CCCCN3C(=O)c4ccccc4C3=O)(C2)Oc2cc(C)n(Cc3ccccc3)c(=O)c21	Sm TGR block inconclusive, Pf growth 48h inconclusive, Pf growth 96h 2.39µM (no result: AMA1 RON2 block)
Cc1ccccc1OCC(O)COc1ccccc1C	none (no result: NS1 function inh, Sm TGR block, Pf growth 48h, Pf growth 96h)
CCN1C(=O)[C@H]2[C@@H](c3ccc(-c4ccc(Cl)c(Cl)c4)c(OC)c3)N[C@@](Cc3ccccc3)(C(=O)OC)[C@H]2C1=O	Sm TGR block inconclusive, Pf growth 48h 2.9µM, Pf growth 96h 3.7µM (no result: NS1 function inh)
COc1cc(C(=O)NCC(c2ccco2)N2CCCC2)ccc1OCc1c(C)noc1C (stereo unspecified)	Pf growth 48h 12µM, Pf growth 96h inconclusive
COc1ccccc1NC(=O)C(Cc1ccccc1)NS(=O)(=O)c1cccc2nsnc12 (stereo unspecified)	none (no result: NS1 function inh, Pf growth 48h, Pf growth 96h, AMA1 RON2 block)
O=C(CN1C(=O)NC2(CCCCC2)C1=O)Nc1ccc(Cl)c(S(=O)(=O)N2CCOCC2)c1	Pf growth 48h inconclusive (no result: NS1 function inh)
CNC(=S)N=Nc1c(O)[nH]c2ccc(C(C)C)cc12	Pf growth 48h inconclusive, Pf growth 96h 6.57µM
C/C(Cn1nnc([N+](=O)[O-])n1)=N\NC(=O)c1cccc(Cl)c1	Pf growth 48h inconclusive, Pf growth 96h 12µM
O=C(Nc1ccccc1)N(Cc1ccc(Cl)cc1)CC(O)C(F)(F)F (stereo unspecified)	Pf growth 48h 15µM
COc1ccc(C(=O)NCc2ccccc2CN2CCCC2)cc1S(=O)(=O)Nc1ccc(C)cc1	Pf growth 48h 10.4µM, Pf growth 96h 4.15µM (no result: NS1 function inh)
O=C1NC(=O)N(c2ccccc2)C(=O)/C1=C/c1coc2ccc(O)cc2c1=O	none
COc1cc(F)ccc1-c1csc(C(NC(C)=O)c2cccc(F)c2)n1 (stereo unspecified)	none (no result: NS1 function inh, Sm TGR block, Pf growth 48h, Pf growth 96h)
COc1ccc(Cl)cc1NC(=O)c1ccc2c(c1)CCN2S(C)(=O)=O	none (no result: NS1 function inh, Pf growth 48h, Pf growth 96h, AMA1 RON2 block)
C[C@@H]1CN([C@H](C)CO)C(=O)CCCn2nncc2CO[C@H]1CN(C)Cc1cccc(C(F)(F)F)c1	none (no result: NS1 function inh, Sm TGR block, Pf growth 48h, Pf growth 96h)
CC1CCCN(C(=O)c2ccc(CSc3nc4ccncc4n3Cc3ccccc3)cc2)C1 (stereo unspecified)	none (no result: NS1 function inh, Pf growth 48h, Pf growth 96h, AMA1 RON2 block)
COc1ccc(NC(=O)N(Cc2cccnc2)Cc2ccccc2Cl)c(OC)c1	none (no result: Sm TGR block, Pf growth 48h, Pf growth 96h)
Cc1ccc(C(CC(=O)N2CCCC2)c2ccccc2)c(O)c1 (stereo unspecified)	Pf growth 96h inconclusive
Cc1ccc(S(=O)(=O)c2nc(S(C)(=O)=O)sc2N2CC(C)OC(C)C2)cc1 (stereo unspecified)	Pf growth 48h inconclusive
CNC(=O)C1CCC(Cn2c(=O)c3sccc3n(CC(=O)Nc3ccccc3)c2=O)CC1 (stereo unspecified)	none (no result: NS1 function inh, Pf growth 48h, Pf growth 96h, AMA1 RON2 block)
CCOc1ccccc1C(=O)NCc1nc2cccnc2n1Cc1ccc(C)cc1	none (no result: NS1 function inh, Pf growth 48h, Pf growth 96h, AMA1 RON2 block)
COc1ccc(Cn2c(C3CC3)nc3ccc(NC(=O)c4ccco4)cc3c2=O)cc1	Pf growth 48h 2.9µM, Pf growth 96h 2.1µM
Cc1cc(C)c(S(=O)(=O)Cc2ccc(Cl)cc2)c(=O)[nH]1	Pf growth 48h 10.4µM (no result: NS1 function inh)
O=C1CC(c2ccc(O)c(O)c2)Oc2cc(O)cc(O)c21 (stereo unspecified)	Sm TGR block 40µM, Pf growth 96h inconclusive
O=C(O)/C=C/C(=O)Nc1ccc(S(=O)(=O)Nc2nccs2)cc1	Pf growth 96h 1.7µM
CCOCCCNC(=O)C1(O)c2ccccc2NC(=O)N1c1ccc(Cl)c(Cl)c1 (stereo unspecified)	Pf growth 96h inconclusive
COc1ccccc1N1CCN(C(=O)C(Sc2ccccc2)c2ccccc2)CC1 (stereo unspecified)	Pf growth 48h 13µM
Cn1c(=O)n(C/C=C/c2ccccc2)c(=O)c2c1nc1n2CCN1c1ccc(Cl)cc1	none (no result: NS1 function inh, Pf growth 48h, Pf growth 96h, AMA1 RON2 block)
Cc1ccccc1-c1n[nH]c(=S)n1/N=C/C=C/c1ccco1	Sm TGR block 14µM
O=C(Nc1cccc(-n2cnnn2)c1)c1cc(Cl)nc(Cl)c1	Pf growth 48h 9.28µM, Pf growth 96h 4.65µM
CCOC(=O)N1CCN(C(=O)Nc2sc3nc4n(c(=O)c3c2C)CCC(C)CC4)CC1 (stereo unspecified)	Sm TGR block 2.82µM, Pf growth 48h 11.7µM, Pf growth 96h 13.1µM
COc1ccc2c(c1OC)c(=O)n1c3ccc(OC(C)C(=O)NCCN4CCOCC4)cc3c3ccnc2c31 (stereo unspecified)	Pf growth 48h inconclusive, Pf growth 96h 3.7µM
CCOc1ccc(CNC(=S)N/N=C\c2ccc([N+](=O)[O-])cc2)cc1	Pf growth 48h 13µM, Pf growth 96h inconclusive
